Screens as filed in PubChem.
In the library only some 2.3% were active in any assay of this set; here they are far more common.
GLP1R inv ag: inverse agonists of human GLP-1 receptor | AID 624417 | Potency, µM (highest dose often 38.3 µM), without a hit: at the highest dose activity change, negative = inhibition, usual class: inhibitors | HEK293 GLP-1R CRE-luciferase, luminescence, 24 h; GLP-1R form is constitutively active | P43220 | hit rate 1.6% among 410,000; also: % is scaled to controls: 0 for no effect and ±100 for the full control effect; nearly all actives have a fitted effect of over 55% in size
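HEK293 cells stably co-expressing a cAMP-responsive luciferase reporter and constitutively active GLP-1R were seeded, incubated 12 h, then exposed to compounds for 24 h at 37 C. Luminescence was read 12 min after detection reagent; inverse agonists lower signal.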
GLS inh: inhibitors of human glutaminase (GLS); O94925; Potency, µM (highest dose often 45.5 µM), for inactives: at the top dose activity change, negative = inhibition, actives largely listed as inhibitors; hit rate 0.21% among 410,000; GLS enzymatic activity, qHTS titration; also: % is scaled to controls: 0 for no effect and ±100 for the full control effect
Target sequence (O94925 whole entry, looked up): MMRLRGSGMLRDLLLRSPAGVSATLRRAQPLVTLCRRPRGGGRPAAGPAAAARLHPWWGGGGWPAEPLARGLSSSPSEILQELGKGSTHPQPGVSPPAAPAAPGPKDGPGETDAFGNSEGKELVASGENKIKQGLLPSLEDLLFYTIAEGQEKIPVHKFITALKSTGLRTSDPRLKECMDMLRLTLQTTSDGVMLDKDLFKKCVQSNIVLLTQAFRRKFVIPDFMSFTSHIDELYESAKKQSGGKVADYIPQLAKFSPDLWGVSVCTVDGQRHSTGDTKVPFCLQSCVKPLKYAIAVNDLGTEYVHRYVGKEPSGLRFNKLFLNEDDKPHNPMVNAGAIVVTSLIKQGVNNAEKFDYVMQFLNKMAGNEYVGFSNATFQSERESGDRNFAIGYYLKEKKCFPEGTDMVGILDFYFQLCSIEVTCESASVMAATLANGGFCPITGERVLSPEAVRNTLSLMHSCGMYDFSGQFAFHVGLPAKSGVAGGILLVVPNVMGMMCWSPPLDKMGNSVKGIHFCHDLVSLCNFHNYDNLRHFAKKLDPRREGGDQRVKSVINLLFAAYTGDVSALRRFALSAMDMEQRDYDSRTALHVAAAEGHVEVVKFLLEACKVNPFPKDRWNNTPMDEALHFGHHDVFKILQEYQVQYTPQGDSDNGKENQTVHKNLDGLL
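Human kidney-isoform GLS in 45 mM KH2PO4 pH 8.2, 0.02% Tween-20, with compound, started with 1mM L-Glutamine (added stock). Glutamate oxidase/HRP/Amplex red coupled fluorescence read at start and after 30 min at RT.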
PTHR1 agonist: activates the human parathyroid hormone receptor PTHR1; Potency, µM (doses to about 115 µM), for the others: at the top dose activation, usual class: activators; HEK293 GP2 PTHR1 cells, GloSensor cAMP luminescence, 1 h; hit rate 0.075% among 410,000; Q03431; also: nearly all actives have a fitted effect of over 55% in size
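HEK-293-derived GP2 cells expressing PTHR1 and a GloSensor cAMP reporter, 3,000/well, plated overnight, given luciferin plus IBMX (each 0.5 mM as added) for 1 h at 37 °C, then compound for 1 h at 37 °C. Luminescence was read after 15 min at room temperature.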
GLP1R ag: agonists of human GLP-1 receptor | P43220 | HEK293 GLP-1R CRE-luciferase, luminescence, 4-6 h; cells express a hypersensitive GLP-1R form | Potency, µM (titrated, usually from 45.6 µM), for the others: at the top dose activation, usual class: activators | hit rate 0.007% among 380,000 | AID 624172; also: % of control where 0% means no effect
12-LOX inh: inhibitors of human 12S-lipoxygenase ALOX12. hit rate 1.1% among 580,000. Potency, µM (doses to about 108 µM), inactives show at the highest dose activity change, negative = inhibition, usual class: inhibitors. P18054. purified 12hLO, xylenol orange hydroperoxide absorbance; also: % is scaled to controls: 0 for no effect and ±100 for the full control effect
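Purified human 12hLO (150 nM final) in 25 mM Hepes, 0.01% Triton X-100, pH 7.0 was preincubated 15 min at room temperature with compound. Then 40 uM arachidonic acid was added, 30 min. Hydroperoxide was read by Fe-XO absorbance ratio 573/405 nm.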
GRP78 ERSR act: inducers of ER stress response in human glioma cells. Potency, µM, without a hit: at the highest dose activation, actives largely listed as activators. U87-MG GRP78 promoter luciferase reporter, 16 h. hit rate 0.02% among 420,000; also: series mostly up to about 76 µM; % of control where 0% means no effect; nearly all actives have a fitted effect of over 35% in size
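ERSR induction read as luciferase luminescence (Bright-Glo, 10 min at room temperature) in stably transfected human U87-MG glioma cells exposed to compounds for 16 h, using GRP78 as sensor.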
* hit, by the source's call; i = inactive; ? = inconclusive; / = no result shown; [ ] = another dose, or the depositor's remark. Calls follow the shape of the dose curve; as a rule, active = well fitted curve in the direction sought with a large enough effect; inconclusive = small, poorly fitted or top-dose-only effect, or another doubt; inactive = no such curve, though single readings can be large; an effect the other way counts as inactive or inconclusive. Potency is read from the fitted curve at half-maximal effect.

SMILES	GLP1R inv ag	GLS inh	PTHR1 agonist	GLP1R ag	12-LOX inh	GRP78 ERSR act
NC(CSC1(c2ccc(F)cc2)c2ccccc2-c2ccccc21)C(=O)O (configuration not stated)	?	-10.6%	-0.5%	0.3%	?	-5.4%
COc1ccc(C(=O)/C(=C/c2cccs2)c2nc3ccccc3o2)cc1	11.2µM*	17.1%	-19.3%	-0.8%	0.0%	1.9%
COc1ccc(C)cc1Nc1n[n+](-c2ccccc2)c(-c2ccc(C(=O)O)cc2)s1	6.2%	12.8%	-11.3%	0.1%	17.8µM*	-1.6%
COC(=O)Cc1c(O)ccn(CCc2c[nH]c3ccccc23)c1=O	15.5%	0.0%	-10.4%	3.3%	8.0%	-5.3%
CC(=O)C12CC3CC(C1)CC(C(C)=O)(C3)C2	/	/	/	/	-64.1%	/
CC(C)C(C)(C#N)NC(=O)CSc1n[nH]c(-c2ccc(Br)cc2)n1 (configuration not stated)	/	/	/	/	-25.6%	/
CCOc1ccccc1N1C(=O)CC(Sc2ncccc2C(=O)O)C1=O (configuration not stated)	2.0%	17.8µM*	15.0%[57.5 µM]	-0.7%	?	0.1%
O=S(=O)(Nc1ccccc1N1CCCC1)c1ccccc1C(F)(F)F	?	9.3%	-43.7%	-1.7%	3.4%	-3.3%
COC(=O)[C@@]12C[C@@H](CC(=O)NCCCCc3ccccc3)C(=O)N(Cc3ccco3)C1=CCC(C)(C)C2	10µM*	/	-32.6%	/	-24.8%	/
COc1ccc(C(=O)O/N=C(\N)Cc2ccc(Cl)cc2)cc1OC	7.94µM*	5.9%	?	8.2%	0.1%	-16.2%
CN(C(=O)CSc1nc2ccccc2c(=O)n1CCc1cccs1)c1ccccc1	/	/	/	/	0.0%	/
O=C1CSc2sc(=S)sc2SC1	/	/	/	/	5.01µM*	/
CC1=C[C@@H](CN2CCN(C)CC2)[C@H](C(C)C)C[C@H]1Cc1nnc(-c2ccc(C)cc2)o1	/	/	/	/	1.9%[176 µM]	/
CSc1nc(N)c2c(n1)NC1=C(C(=O)CC(C)(C)C1)C2c1ccccc1 (configuration not stated)	/	/	/	/	0.4%	/
CC(C)CCOC(=O)/C(=C/c1ccco1)NC(=O)/C=C/c1ccccc1	-4.0%	/	i	-6.9%	39.8µM*	-2.3%
CCCCc1c(-c2ccccc2OC)ncn1Cc1ccc(Cl)cc1Cl	/	/	/	/	31.6µM*	/
O=C1C(n2ccc3ccccc32)c2ccccc2N1Cc1ccc(C(F)(F)F)cc1 (configuration not stated)	/	/	/	/	31.6µM*	/
Cc1nn(C)c2ncc(NC(=O)CCc3ncc(-c4ccc(F)cc4)o3)cc12	/	/	/	/	26.6%	/
CN(C)CCNc1oc(-c2ccc(F)cc2)nc1S(=O)(=O)c1ccc2c(c1)OCCO2	/	/	/	/	31.6µM*	/
COc1ccc2cc(C(C)C(=O)Nc3cccc4cccnc34)ccc2c1 (configuration not stated)	/	/	/	/	16.8%	/
CCCCN(C)C(=O)c1ccc2nc(C)c(C)nc2c1	/	/	/	/	-38.8%	/
Cn1cc(CC(=O)N2CCC(NC(=O)C3CC3)CC2)c2ccccc21	/	/	/	/	-5.7%	/
COCc1cc(C[C@@H]2CC[C@H](O)[C@@H](CNC3CCCCC3)O2)no1	/	/	/	/	5.4%[176 µM]	/
Cc1ccc(CN2CCc3oc(C)c(C(=O)NC4CCCC4)c3C2)cc1	/	/	/	/	25.1µM*	/
COc1ccc([C@H]2C[C@@H](O)[C@@H](O)[C@@H]2NCc2cn(C)c3ccccc23)cc1	/	/	/	/	39.8µM*	/
COC(=O)c1cc(C)nc2onc(-c3ccc(F)cc3)c12	/	/	/	/	-14.9%	/
N#C/C(=N\Nc1cccc([N+](=O)[O-])c1)C(=O)c1ccc(Br)cc1	-13.2%	23.0%	-35.7%	1.2%	39.8µM*	-7.5%
